High-throughput results deposited in PubChem by several laboratories.
The list is not random: actives were taken first. Their share in the collection is about 7.2%.
SUMO Mot1 rescue: inhibitors of SUMOylation pathway: yeast Mot1-301 growth rescue; 1% of 320,000 active; S. cerevisiae Mot1-301 growth rescue, ATP luminescence, 38.5C; percent above DMSO median, 100 means doubled; growth rescue, % at 18.8 µM;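 active = every valid replicate shows activation above 250% relative to neutral control wells; inactive = the rest, any valid replicate at or below 250%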;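 also: OY570 slx delta 5 strain wells were the positive control but not used for scaling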
VLA-4 inh: inhibition in a human VLA-4 binding assay. P13612. VLA-4 expressing cells, ligand binding flow cytometry. inhibition, % (about 7 µM as worked out from the volumes in the protocol). 0.2% of 330,000 active. AID 2557; in the data active = inhibition above about 50%
A1 inh: inhibitors of the anti-apoptotic protein A1, read as caspase activation | MEF A1-2A-BIM cells, Caspase-Glo 3/7 luminescence, 3 h; percent of clofoctol response, vehicle zero | caspase activation, % (concentration not given with the values) | 0.066% of 330,000 active | AID 2462;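 active = over half of replicate activation scores above 10%, or exactly half above 10 with the replicate mean above 10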
AHR activator: activates the human aryl hydrocarbon receptor | AHR-responsive luciferase reporter cells, luminescence | activation, % at 5 µM | 2.5% of 320,000 active; in the data active = activation above about 47%;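 also: 0% = vehicle wells and 100% = reference agonist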
Efflux pump mplx: antifungal efflux pump inhibition, Nile Red retention. S. cerevisiae Candida pump triplex. inhibition, % at 10 µM. 0.44% of 330,000 active;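 active = plate passing quality check with inhibition over a set limit, or well fluorescence over plate mean plus 4 SD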;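 also: Nile Red retained in pooled yeast measured as flow cytometry median fluorescence; 0% = buffer negative control and 100% = Enniatin B positive control; higher means more Nile Red kept so more efflux inhibition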
ALR inh: blocks human ALR sulfhydryl oxidase activity | purified ALR, DTT oxidation, H2O2 HRP-luminol luminescence | AID 485317 | 3.8% of 290,000 active | inhibition, % (concentration not given with the values);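 active = mean replicate inhibition above about 79%, with every replicate also reaching it, limit read from the data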
Cmpd fluor yeast: counter-screen for efflux pump inhibitors: compound fluorescence; shares compounds with Efflux pump mplx; S. cerevisiae AD/pABC3, flow cytometry; fluorescence ratio to DMSO, % at 10 µM; 4% of 1,700 active; AID 588517;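 active = fluorescence ratio to DMSO above its plate's cutoff, the plate mean ratio plus 5 SD, cut at about 210% in these data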;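 also: unstained yeast with no Nile Red so the signal is compound autofluorescence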
CaMdr1 efflux inh: blocks the Candida albicans Mdr1 efflux pump in yeast. shares compounds with Efflux pump mplx. S. cerevisiae AD/CaMDR1, Nile Red efflux, flow cytometry. inhibition, % at 10 µM. 1% of 1,700 active. AID 588518; in the data active = inhibition above about 26%;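 also: 0% = DMSO vehicle and 100% = reference inhibitor; higher means more Nile Red retained so more efflux inhibition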
Cdr2 pump inh: Candida Cdr2 efflux pump inhibition; S. cerevisiae AD/CaCDR2, Nile Red retention, flow cytometry; shares compounds with Efflux pump mplx; 4% of 1,700 active; Nile Red retention ratio vs DMSO, % at 10 µM; in the data active = Nile Red retention ratio vs DMSO above about 190%;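 also: higher ratio means more blocking of Cdr2 efflux of the dye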
Cdr1 pump inh: blocks the Candida albicans Cdr1 efflux pump in yeast | shares compounds with Efflux pump mplx | S. cerevisiae AD/CaCDR1, Nile Red efflux, flow cytometry | inhibition, % at 10 µM | 1% of 1,700 active | AID 588522;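 active = inhibition above the screen-wide mean plus twice its standard deviation, cut at about 32% in these data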
Starred values were filed as active, the others as inactive; i = inactive; ? = inconclusive; . = no result given; + = active, no number.

SMILES	SUMO Mot1 rescue	VLA-4 inh	A1 inh	AHR activator	Efflux pump mplx	ALR inh	Cmpd fluor yeast	CaMdr1 efflux inh	Cdr2 pump inh	Cdr1 pump inh
CCCSc1nnc(-c2c[nH]c3ccccc23)n1C	-1	1	0	17	0.5*	-1	80	0	93	0
Cn1cc(Br)c(C(=O)NNC(=O)c2ccc(Cl)cc2)n1	3	10	1	6	8.9*	-1	91	0	95	0
COc1ccc(OC)c(Nc2c3ccccc3nc3ccccc23)c1	12	-12	1	1	0	?	.	.	.	.
CC1CCc2c(sc3nc(C(C)(C)C)nc(N4CCN(C(=O)CCl)CC4)c23)C1 (centres undefined)	139	15	?	2	0.6*	3	111	0	121	0
COc1cc(CNc2ccc(C(=O)O)cc2)cc(Br)c1OCC(=O)NC(C)(C)C	27	20	0	-3	21*	-13	108	0	102	0
Fc1ccc(NC(=S)Nc2ccc(Cl)cc2Cl)cc1	29	4	0	-2	0	-8	.	.	.	.
Cc1cc(C)nc(NN2C(=O)/C(=C/c3ccccc3)SC2=S)n1	-11	9	0	1	0	-22	.	.	.	.
CCCCN1C(=O)c2ccc(C(=O)OCC(=O)NCCc3ccc(S(N)(=O)=O)cc3)cc2C1=O	11	-1	0	-2	0	-2	.	.	.	.
Cc1ccc2nc(/C(C#N)=C\c3ccc([N+](=O)[O-])o3)[nH]c2c1	72	i	0	33	18*	?	+	8	+	0
O=C(Oc1c(-c2ccccc2)c(=O)n2c3c(cccc13)CC2)c1ccc(Cl)cc1	-16	-5	0	-1	0	3	97	0	97	0
CC(=O)Nc1cccc(NC(=O)c2cc(-c3cccnc3)nc3ccc(Cl)cc23)c1	224	23	0	14	1.4*	-3	91	0	112	0
COc1cccc(-c2nnc(NC(=O)Cc3cccs3)s2)c1	-2	11	0	2	0	2	.	.	.	.
COc1ccccc1NC(=O)N1CCC(C(=O)c2ccc(F)cc2)CC1	1	15	0	-1	7.5*	3	103	0	101	0
COc1ccc(-c2cc(C(=O)NCCN3CCOCC3)c3ccccc3n2)cc1	9	-1	1	24	0	-9	108	0	106	0
Cc1ccccc1C(=O)N1CCC(C(=O)NC2CCCCCC2)CC1	-7	-3	0	1	0	-2	.	.	.	.
O=C1/C(=C\c2ccc(O)cc2)SC(=S)N1/N=C/c1ccc(O)cc1	-9	-51	-4	-1	0	21	97	0	106	0
O=C(C1CC1)N1N=C(c2ccncc2)CC1(O)C(F)(F)F (centres undefined)	-8	-12	0	3	0	-4	.	.	.	.
CC1(C)NC(=O)N(CC(O)COc2cccc(F)c2)C1=O (centres undefined)	15	38	1	-2	0	-30	.	.	.	.
CN1CCN(C(=O)/C=C/c2ccc([N+](=O)[O-])cc2)CC1	14	16	0	2	12*	5	98	0	89	0
S=c1[nH]nc(-c2cccnc2)n1/N=C/c1ccc(Br)s1	6	5	0	11	8.0*	3	83	0	93	0
COCc1cc(N2CCCC2)nc(-c2ccccc2)n1	3	15	0	4	0	-2	.	.	.	.
Nc1c(C(=O)CSc2ncccn2)c(=O)[nH]c(=O)n1C1CC1	-4	7	0	2	0	2	.	.	.	.
